DT40 TDP1 CPT: growth inhibition of DT40 Tdp1-/-;hTDP1 cells with camptothecin (screen for TDP1 inhibitors); chicken DT40 Tdp1-/-;hTDP1 cells + 20 nM CPT, ATP luminescence, 48 h; Potency, µM (series often up to 46.2 µM), most hits filed as inhibitors; 420,000 compounds, 12% hits; AID 686979; note: nearly all actives have a fitted effect of over 55% in size
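Chicken DT40 Tdp1-/- cells stably complemented with human TDP1 were seeded at 400 cells/well in medium containing 20 nM camptothecin, exposed to pin-transferred compounds, and grown at 37 °C for at least 48 hr. Viability was read as ATP luminescence.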
LDHA inh: LDHA (human) enzyme inhibition. P00338. purified LDHA, NADH/diaphorase-resazurin fluorescence; active compounds read low. activity change, % (values are at about 110 or 230 µM). 480,000 compounds, 0.15% hits. AID 1347041; in the data active = activity change below about -30%; inconclusive = mostly about -25% to -30%
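Human LDH5 at 2 nM final in Tris HCl pH 7.4 with 0.06 mM NADH and 0.2 mM pyruvate, reacted 5 minutes at room temperature. Remaining NADH coupled via diaphorase/resazurin; resorufin fluorescence read at 0 and 20 minutes, normalized to enzyme-free and DMSO wells.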
RORg inh: blocks mouse ROR gamma transcriptional activity | Drosophila S2 Gal4-RORgamma UAS-luciferase reporter, 20 h | Potency, µM (top dose mostly 53.6 µM), hits mostly inhibitors | 310,000 compounds, 5.4% hits | AID 2551; note: nearly all actives have a fitted effect of over 60% in size
Target sequence (P51450 whole entry, looked up, the tested form may be a part): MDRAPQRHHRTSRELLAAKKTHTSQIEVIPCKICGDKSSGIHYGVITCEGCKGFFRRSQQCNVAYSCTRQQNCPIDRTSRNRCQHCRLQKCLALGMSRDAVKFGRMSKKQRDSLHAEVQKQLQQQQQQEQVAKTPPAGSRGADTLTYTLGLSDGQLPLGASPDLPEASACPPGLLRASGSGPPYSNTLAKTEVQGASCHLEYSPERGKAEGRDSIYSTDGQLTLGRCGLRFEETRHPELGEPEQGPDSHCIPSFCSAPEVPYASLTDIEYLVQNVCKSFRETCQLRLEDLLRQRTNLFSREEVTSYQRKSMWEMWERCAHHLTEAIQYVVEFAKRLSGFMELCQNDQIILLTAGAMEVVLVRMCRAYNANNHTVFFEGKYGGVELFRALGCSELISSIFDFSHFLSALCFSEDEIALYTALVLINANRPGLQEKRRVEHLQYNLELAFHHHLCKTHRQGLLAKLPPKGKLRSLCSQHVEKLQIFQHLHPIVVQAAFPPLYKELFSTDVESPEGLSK
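Drosophila S2 cells stably expressing Gal4-DBD/mouse RORγ fusion under metallothionein promoter plus UAS-luciferase; compound 1 h, then 700 uM CuSO4 induction for 20 h at ambient temperature; inhibition read as reduced luminescence.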
IL1B secr inh: inhibitors of inflammasome signaling (IL-1 beta secretion); AID 743279; 360,000 compounds, 4.7% hits; THP-1 LPS/ATP IL-1B secretion, AlphaLISA, 16 h; active compounds read low; activity change, % at 57.5 µM; in the data active = activity change below about -50%; inconclusive = mostly about -30% to -49%
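THP-1 cells pretreated 1 hr with compounds (up to 57.5 uM final), then stimulated with LPS (250 ng/mL final) plus ATP (1.25 mM final); secreted IL-1B measured by AlphaLISA after 16 hr, decreased signal indicating inhibition.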
TDP1 cell noCPT: qHTS for Inhibitors of human tyrosyl-DNA phosphodiesterase 1 (TDP1): qHTS in cells in absence of CPT. Potency, µM (doses to about 46.2 µM), usual class: inhibitors. 420,000 compounds, 15% hits. DT40 Tdp1-/- hTDP1 cells, no CPT, ATP luminescence, 48 h; note: nearly all actives have a fitted effect of over 55% in size
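No-CPT arm: Tdp1-/-;hTDP1 DT40 cells (400/well) plus compounds, incubated ≥48 hr at 37 °C. Readout CellTiter-Glo luminescence.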
Gal4-VP16 FLuc: counter-screen for ROR gamma inhibitors: Gal4-VP16 reporter; Drosophila S2 Gal4-VP16 UAS-luciferase, luminescence, 20 h; Potency, µM (titrated, usually from 53.6 µM), actives largely listed as inhibitors; 310,000 compounds, 3.5% hits;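 note: Gal4-VP16 expression switched on by copper sulfate through the metallothionein promoter; nearly all actives have a fitted effect of over 50% in size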
Each line names hits and unclear results; the compound was inactive in the other large screens. An excerpt weighted towards active compounds, which were near 18% of everything screened. Unless noted, calls come from the whole dose curve; as a rule, active = well fitted curve in the direction sought with a large enough effect; inconclusive = small, poorly fitted or top-dose-only effect, or another doubt; inactive = no such curve, though single readings can be large; an effect the other way counts as inactive or inconclusive.

CC(C)(C)c1cc(Cl)c(O)c(NC(=S)NC(=O)c2cccnc2)c1	DT40 TDP1 CPT 4.61µM, RORg inh 0.159µM, TDP1 cell noCPT 6.51µM, Gal4-VP16 FLuc 0.891µM
CC(C)(C)C1=CC(=O)C(N2CCOCC2)=CC1=O	DT40 TDP1 CPT 7.31µM, RORg inh 10µM, TDP1 cell noCPT 20.6µM, Gal4-VP16 FLuc inconclusive
Cc1ccc(CNc2nc(NCc3ccc(C)cc3)n(C(=O)c3ccncc3)n2)cc1	none (no result: DT40 TDP1 CPT, RORg inh, IL1B secr inh, TDP1 cell noCPT, Gal4-VP16 FLuc)
COc1ccc(C(=O)Nc2nnc(S(=O)(=O)N(CC(C)C)c3ccccc3)s2)cc1	LDHA inh inconclusive (no result: RORg inh, IL1B secr inh, Gal4-VP16 FLuc)
CC(C)C(C(=O)NC(c1ccccc1)C1CCCC1)c1ccccc1 (stereo not drawn)	none (no result: DT40 TDP1 CPT, RORg inh, IL1B secr inh, TDP1 cell noCPT, Gal4-VP16 FLuc)
COc1ccc(CN2CCN(C(=O)c3ccc(S(=O)(=O)NCc4ccco4)cc3)CC2)cc1	DT40 TDP1 CPT inconclusive, TDP1 cell noCPT 18µM (no result: RORg inh, Gal4-VP16 FLuc)
CO[C@H]1C[C@@H]2CC[C@@H](C)[C@@](O)(O2)C(=O)C(=O)N2CCCC[C@H]2C(=O)O[C@H](C(C)C[C@H]2CC[C@@H](O)[C@H](OC)C2)CC(=O)[C@H](C)/C=C(\C)[C@@H](O)[C@@H](OC)C(=O)[C@H](C)C[C@H](C)/C=C/C=C/C=C/1C (stereo partly drawn)	DT40 TDP1 CPT 0.0079µM, TDP1 cell noCPT inconclusive (no result: LDHA inh, RORg inh, IL1B secr inh, Gal4-VP16 FLuc)
CC(=O)c1c(C)[nH]c(C(=O)OC(c2ccccc2)c2ccc(Cl)cc2)c1C (stereo not drawn)	none (no result: DT40 TDP1 CPT, RORg inh, IL1B secr inh, TDP1 cell noCPT, Gal4-VP16 FLuc)
CCOc1ccc2c(c1)c(C(C)=O)c(C)n2-c1ccc(OC)cc1	none (no result: DT40 TDP1 CPT, RORg inh, IL1B secr inh, TDP1 cell noCPT, Gal4-VP16 FLuc)
CC(=O)Nc1ccc(S(=O)(=O)c2ccnc3cc(Cl)ccc23)cc1	DT40 TDP1 CPT 11.6µM, IL1B secr inh -102.6, TDP1 cell noCPT 9.2µM (no result: RORg inh, Gal4-VP16 FLuc)
O=C(Cc1n[nH]c(=O)c2ccccc12)OCC(=O)N1CCCC1=O	none (no result: DT40 TDP1 CPT, RORg inh, IL1B secr inh, TDP1 cell noCPT, Gal4-VP16 FLuc)
O=C(NCc1ccccc1)NC(NC(=O)c1ccccc1)(C(F)(F)F)C(F)(F)F	none (no result: DT40 TDP1 CPT, RORg inh, IL1B secr inh, TDP1 cell noCPT, Gal4-VP16 FLuc)
O=C(c1cnn(Cc2ccccc2)c1)N1CCN(S(=O)(=O)c2cccc(Br)c2)CC1	none (no result: DT40 TDP1 CPT, RORg inh, IL1B secr inh, TDP1 cell noCPT, Gal4-VP16 FLuc)
Cc1ccsc1CNC(=O)Cc1c(F)cccc1Cl	none (no result: DT40 TDP1 CPT, RORg inh, IL1B secr inh, TDP1 cell noCPT, Gal4-VP16 FLuc)
CCCNC(=O)c1cc(C2CCCCN2C(=O)c2cc(F)ccc2C)on1 (stereo not drawn)	none (no result: RORg inh, Gal4-VP16 FLuc)
COC1=C(N)C(=O)c2nc(-c3nc(C(=O)O)c(C)c(-c4ccc(OC)c(OC)c4O)c3N)ccc2C1=O	DT40 TDP1 CPT 0.041µM, RORg inh 14µM, IL1B secr inh -106, TDP1 cell noCPT 0.1µM, Gal4-VP16 FLuc inconclusive
O=C(Nc1ccncc1)Nc1ccc(F)c(Cl)c1	DT40 TDP1 CPT 16.4µM, IL1B secr inh inconclusive, TDP1 cell noCPT inconclusive
O=C(Oc1ccc(OCc2ccccc2)cc1)c1cnc2ccccc2n1	none (no result: DT40 TDP1 CPT, RORg inh, IL1B secr inh, TDP1 cell noCPT, Gal4-VP16 FLuc)
CCN(Cc1ccccc1)C(=O)CNC(=O)Cc1c[nH]c2ccccc12	none (no result: DT40 TDP1 CPT, RORg inh, IL1B secr inh, TDP1 cell noCPT, Gal4-VP16 FLuc)
Cc1[nH]nc(Nc2ccc(C(C)C)cc2)c1[N+](=O)[O-]	IL1B secr inh -51, TDP1 cell noCPT inconclusive, Gal4-VP16 FLuc inconclusive
CCN1C(=O)C(O)(CC(=O)c2cc(C)c(C)cc2C)c2ccccc21 (stereo not drawn)	none (no result: DT40 TDP1 CPT, RORg inh, IL1B secr inh, TDP1 cell noCPT, Gal4-VP16 FLuc)
O=S(=O)(N/N=C\c1c(F)cccc1Cl)c1ccc(Cl)cc1	DT40 TDP1 CPT 13µM, TDP1 cell noCPT inconclusive
O=C(COc1ccc(Cl)cc1)Nc1cccc2cccnc12	none (no result: DT40 TDP1 CPT, RORg inh, IL1B secr inh, TDP1 cell noCPT, Gal4-VP16 FLuc)
COc1ccc(OC)c(NC(=O)CN(c2ccccc2OC)S(=O)(=O)c2ccc(C)cc2)c1	DT40 TDP1 CPT 16µM, TDP1 cell noCPT 26µM (no result: RORg inh, IL1B secr inh, Gal4-VP16 FLuc)
COc1ccc(N(Cc2ccccc2)C(=O)CSc2nnc(Cn3nnc4ccccc43)o2)cc1	DT40 TDP1 CPT 26µM, TDP1 cell noCPT 23µM
O=C(c1cnn2c(C(F)(F)F)cc(-c3cccs3)nc12)N1CCN(Cc2ccccc2)CC1	DT40 TDP1 CPT inconclusive, RORg inh inconclusive, IL1B secr inh inconclusive, TDP1 cell noCPT 15µM
CC(C)C[C@H](N)c1nnc(S(=O)(=O)Cc2cccc(F)c2)o1	DT40 TDP1 CPT 5.8µM, RORg inh 6.3µM, IL1B secr inh inconclusive, TDP1 cell noCPT 5.8µM, Gal4-VP16 FLuc inconclusive
COc1cccc(CNC(=O)COC(=O)c2ccc(-c3ccc(O)cc3)cc2)c1	DT40 TDP1 CPT inconclusive, TDP1 cell noCPT 3.3µM (no result: RORg inh, Gal4-VP16 FLuc)
CCc1cccc(C)c1NC(=O)Cc1c[nH]c2ccccc12	none (no result: DT40 TDP1 CPT, RORg inh, IL1B secr inh, TDP1 cell noCPT, Gal4-VP16 FLuc)
CCOCCCNC(=O)C(c1ccc(OC)cc1)N(Cc1cccs1)C(=O)CNC(=O)c1ccccc1 (stereo not drawn)	none (no result: DT40 TDP1 CPT, RORg inh, IL1B secr inh, TDP1 cell noCPT, Gal4-VP16 FLuc)
O=C(N/N=C/c1cc(Cl)cc([N+](=O)[O-])c1O)c1cc(-c2ccccn2)nc2ccccc12	DT40 TDP1 CPT 6.51µM, RORg inh 5.62µM, TDP1 cell noCPT 14.6µM, Gal4-VP16 FLuc 10µM
Nc1ncnc2c1ncn2COC(CO)CO	DT40 TDP1 CPT 0.32µM, TDP1 cell noCPT 0.71µM (no result: RORg inh, IL1B secr inh, Gal4-VP16 FLuc)

Assay outcomes from PubChem BioAssay.
